Experimental data: PubChem BioAssay AID1159580 (chemical genetic matrix, 2015)
Where “and” joins values, the source holds several entries; their conditions need not be identical. Equal entries are not always repeated. About 2,000 (36%) of roughly 5,500 compounds were called active. About 18% were inconclusive and are not listed. Cut-off read from the data, not from the text of the source: active = normalized growth mostly below about 0.91 (no sharp cut-off); inconclusive = no clear call, values can overlap the other calls; inactive = mostly above about 0.92. The list shows a part of the results.

Assay: chemical genetic growth profiling, strain panel (AID 1159580);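 note: tested at 20 µM; growth read once vehicle control cultures reached saturation at 30 °C; 1 = growth at the plate median or of vehicle wells; lower values mean less growth of the strain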
Conditions: S. cerevisiae deletion strains, growth OD

Measured: normalized growth

C#C[C@]1(OC(C)=O)CCC2C3CCC4=CC(=O)CC[C@@H]4C3CC[C@@]21C (some centres not stated)
inactive: locus YAL013W, strain DEP1, hits give low values 0.97 | locus YAL021C, strain ccr4, hits give low values 0.988 | locus YAL026C, strain drs2, hits give low values 0.984 | locus YAL030W, strain snc1, hits give low values 0.986 | locus YBL061C, strain skt5, hits give low values 0.981 | locus YBR009C, strain hhf1, hits give low values 0.991 | locus YBR021W, strain FUR4, hits give low values 0.98 | locus YBR023C, strain chs3, hits give low values 0.976 | locus YBR171W, strain sec66, hits give low values 0.974 | locus YBR229C, strain ROT2, hits give low values 0.953 | locus YBR231C, strain swc5, hits give low values 1.01 | locus YBR279W, strain paf1, hits give low values 0.977 | locus YCL011C, strain gbp2, hits give low values 0.985 | locus YCL016C, strain dcc1, hits give low values 0.974 | locus YCL029C, strain bik1, hits give low values 0.96 | locus YCL069W, strain vba3, hits give low values 0.973 | locus YCR088W, strain abp1, hits give low values 0.99 | locus YDL005C, strain med2, hits give low values 0.971 | locus YDL035C, strain GPR1, hits give low values 0.972 | locus YDL040C, strain nat1, hits give low values 0.985 | locus YDL074C, strain BRE1, hits give low values 0.965 | locus YDL101C, strain DUN1, hits give low values 0.97 | locus YDL134C, strain PPH21, hits give low values 0.948 | locus YDL185W, strain tfp1, hits give low values 0.976 | locus YDL192W, strain arf1, hits give low values 0.961 | locus YDR001C, strain nth1, hits give low values 0.999 | locus YDR069C, strain doa4, hits give low values 0.969 | locus YDR101C, strain arx1, hits give low values 0.977 | locus YDR137W, strain rgp1, hits give low values 0.982 | locus YDR159W, strain sac3, hits give low values 0.936 | locus YDR162C, strain NBP2, hits give low values 0.961 | locus YDR195W, strain ref2 0.978 | locus YDR297W, strain sur2, hits give low values 0.994 | locus YDR318W, strain mcm21, hits give low values 0.941 | locus YDR334W, strain swr1, hits give low values 1.02 | locus YDR335W, strain msn5, hits give low values 0.978 | locus YDR388W, hits give low values 0.966 | locus YDR392W, strain spt3, hits give low values 0.828 | locus YDR502C, strain sam2, hits give low values 0.949 | locus YEL003W, strain gim4, hits give low values 1.01 | locus YEL037C, strain rad23, hits give low values 1 | locus YEL061C, strain CIN8 (second series), hits give low values 0.991 | locus YEL061C, strain CIN8, hits give low values 0.978 | locus YER015W, strain faa2, hits give low values 0.995 | locus YER016W, strain bim1, hits give low values 0.988 | locus YER110C, hits give low values 0.97 | locus YER111C, strain swi4, hits give low values 0.985 | locus YER155C, strain BEM2 (second series), hits give low values 0.975 | locus YER155C, strain BEM2, hits give low values 0.971 | locus YER167W, strain BCK2, hits give low values 0.974 | locus YFR010W, strain ubp6, hits give low values 1 | locus YGL078C, strain dbp3, hits give low values 0.989 | locus YGL086W, strain mad1, hits give low values 0.957 | locus YGL167C, strain pmr1, hits give low values 0.993 | locus YGL173C, strain kem1, hits give low values 0.989 | locus YGL227W, strain vid30, hits give low values 0.975 | locus YGL240W, strain doc1, hits give low values 1 | locus YGL248W, strain PDE1, hits give low values 0.967 | locus YGL253W, strain hxk2, hits give low values 1.01 | locus YGR135W, strain pre9, hits give low values 0.925 | locus YGR252W, strain gcn5, hits give low values 1.07 | locus YHR013C, strain ard1, hits give low values 0.955 | locus YHR027C, strain rpn1, hits give low values 1.01 | locus YHR030C, strain SLT2, hits give low values 0.975 and 0.933 | locus YHR079C, strain IRE1 (second series), hits give low values 0.969 | locus YHR079C, strain IRE1, hits give low values 0.92 | locus YHR094C, strain hxt1, hits give low values 0.981 | locus YHR129C, strain ARP1, hits give low values 0.974 | locus YHR142W, strain chs7, hits give low values 1 | locus YHR200W, strain rpn10, hits give low values 0.963 | locus YIL066C, strain RNR3, hits give low values 0.965 | locus YIL073C, strain SPO22, hits give low values 0.926 | locus YIL125W, strain kgd1, hits give low values 0.971 | locus YIR030C, strain dcg1, hits give low values 0.961 | locus YJL092W, strain hpr5, hits give low values 1 | locus YJL095W, strain BCK1 (second series), hits give low values 0.984 | locus YJL095W, strain BCK1, hits give low values 0.926 and 0.95 | locus YJL115W, strain asf1, hits give low values 0.982 | locus YJL129C, strain trk1, hits give low values 0.975 | locus YJL134W, strain LCB3, hits give low values 0.973 | locus YJL154C, strain vps35, hits give low values 0.985 | locus YJL164C, strain tpk1, hits give low values 0.99 | locus YJL166W, strain qcr8, hits give low values 0.995 | locus YJL168C, strain set2, hits give low values 0.97 | locus YJL187C, strain SWE1 (second series), hits give low values 0.961 | locus YJR043C, strain POL32, hits give low values 1.03 | locus YJR066W, strain TOR1, hits give low values 0.903
